Screening data: PubChem, several laboratories
Compounds with a hit are over-represented: about 1.9% of the library has one in this group of screens.
GLD-1 TGE inh = GLD-1-TGE RNA interaction inhibition (C. elegans); actives 0.44% (n = 320,000); purified GLD-1 + fluorescein TGE RNA, fluorescence polarization; inhibition, % at 5.96 µM; Q17339;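 active means percent inhibition above a per-plate cutoff, the plate mean of test compounds plus 3 SD, cut at about 30% in these data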;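 further: 0% = DMSO wells with GLD-1 and probe and 100% = wells lacking GLD-1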
LANA-H2B inh = blocks KSHV LANA binding to histone H2A/H2B; cell-free LANA-H2A/H2B peptide, fluorescence polarization; inhibition, % (no concentration beside the values); AID 2629; Q9QR71; actives 0.6% (n = 320,000); in the data active means inhibition mostly above about 10%, no sharp cut-off; inactive means mostly below about 6.7%
CR mimetic SO = caloric restriction mimetics inhibiting age-related superoxide in yeast. S. cerevisiae aged cells, superoxide DHE fluorescence; active compounds read low. superoxide response (% of plate mean), % at 10 µM. actives 0.18% (n = 330,000). AID 2690;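 active means superoxide response under a set limit, about three screen SD below normal, cut at about 65% in these data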;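 further: yeast aged for seven days with compound at 30 °C before DHE staining; 100% = average MFI of all compound-treated wells on the plate with controls excluded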
MCL1 BIM primary = disrupts human MCL1 binding to BIM-BH3 peptide | inhibition, % at 10.9 µM | GST-MCL1 / FITC-Bim-BH3 fluorescence polarization | actives 0.68% (n = 320,000) | Q07820;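 active means inhibition above the mean inhibition of all tested compounds plus 3 SD, set per campaign, cut at about 40% in these data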;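 further: 0% = DMSO wells and 100% = unlabeled Bim-BH3 peptide control; higher means more loss of mP so more displacement of Bim peptide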
Bcl-xL primary = blocks human Bcl-xL binding to Bim BH3 peptide. Q07817. GST-Bcl-xL / FITC-Bim BH3 peptide fluorescence polarization. actives 0.7% (n = 320,000). AID 2129. inhibition, % at 10.9 µM;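 active means inhibition above the mean of all tested compounds plus 3 SD, cutoff set per campaign, cut at about 30% in these data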;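 further: 0% = DMSO wells and 100% = unlabeled Bim-BH3 peptide competitor; inhibitors lower millipolarization by displacing the labeled peptide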
MEX-5 binding = C. elegans MEX-5 TCR-2 RNA binding activity; Q9XUB2; MEX-5/FITC-TCR2 RNA binding, fluorescence polarization; active compounds read low; activity score (negative = inhibition of binding), % at 10 µM; actives 0.38% (n = 300,000);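 active means inhibition past about -25% in most replicates, and total fluorescence under double the plate's negative control median, limit read from the data; inconclusive means replicates evenly split on the limit, or fluorescence at least double controls; inactive means too little inhibition in most replicates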;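 further: 0% = DMSO and -100% = 5 µM competing unlabeled TCR2 RNA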
BCLXL inh confirm = counter-screen for MCL1 inhibitors: confirmation of human Bcl-xL inhibitors; shares compounds with MCL1 BIM primary; GST-Bcl-xL / FITC-Bim BH3 peptide FP binding; inhibition, % at 10.9 µM; actives 54% (n = 1,700); AID 2166;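 active means inhibition above a cutoff equal to the mean inhibition of all tested compounds plus 3 SD, cut at about 30% in these data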;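 further: 0% = DMSO wells and 100% = unlabeled Bim BH3 control peptide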
MCL1 BIM confirm = MCL1-BIM-BH3 interaction inhibition, confirmation; shares compounds with MCL1 BIM primary; GST-MCL1 / FITC-Bim-BH3 fluorescence polarization; inhibition, % at 10.9 µM; actives 61% (n = 1,700);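 active means inhibition above the average of all tested compounds plus 3 SD, cut at about 40% in these data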;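 further: 0% = DMSO wells and 100% = unlabeled Bim-BH3 control peptide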
An asterisk follows results filed as active; ? = inconclusive; / = no result shown; + = active, no number.

SMILES | GLD-1 TGE inh | LANA-H2B inh | CR mimetic SO | MCL1 BIM primary | Bcl-xL primary | MEX-5 binding | BCLXL inh confirm | MCL1 BIM confirm
COc1ccccc1C1CCN(C(=O)c2ccccc2)CC1 | -0.6 | -4.9 | 95.6 | 2.2 | 1.2 | -1.3 | / | /
CSc1nnc(N2C(=O)C(O)=C(C(=O)c3ccco3)C2c2ccc(F)cc2)s1 (stereo unspecified) | 83.5* | 0.8 | 99.9 | 70.9* | 79.7* | -22.4 | 43.1* | 55.5*
Cc1ccc(S(=O)(=O)C(C#N)c2nc3ccccc3nc2N2CCCC2)cc1 (stereo unspecified) | 56.8* | 8.4 | 83.6 | 74.8* | 83.1* | -3.6 | 63.6* | 63.2*
O=C1C=C(NNC(=O)c2ccncc2)CC(c2ccccc2)C1 (stereo unspecified) | 126.3* | 1.7 | 113.9 | 71.6* | 75.3* | -17.8 | 26.2 | 38.6
Cc1ccc(NS(=O)(=O)c2ccc(C(=O)NCc3ccc(S(N)(=O)=O)cc3)cc2)cc1 | 1.3 | 1.6 | 100.5 | / | / | / | / | /
Cc1ccccc1NC(=O)/C(=C/c1cccs1)NC(=O)c1ccco1 | -2.3 | 1.2 | 96.9 | -0.3 | 5.0 | 0.7 | / | /
Oc1oc(-c2ccc(Br)cc2)nc1/C=N/c1ccccn1 | 2.1 | 5.9 | 116.0 | 68.8* | 2.8 | -2.1 | 4.8 | 4.3
Cn1c(N)c(C(=O)CSc2nnc(C3CC3)n2-c2ccccc2)c(=O)n(C)c1=O | 1.4 | 1.6 | 87.2 | 58.2* | 2.9 | / | 4.3 | 4.9
c1ccc(-c2nnc(CN3CCCc4ccccc43)o2)cc1 | -3.7 | -4.5 | 91.3 | 72.1* | 65.5* | -5.8 | 45.6* | 67.6*
O=C1/C(=C/C=C/c2ccco2)SC(=S)N1NS(=O)(=O)c1ccccc1 | -6.2 | 2.8 | 100.6 | 82.5* | 66.9* | / | 45.0* | 72.9*
CCCSc1ccc([C@H]2N[C@@](C)(C(=O)OC)[C@H]3C(=O)N(CC)C(=O)[C@@H]23)cc1 | 4.2 | -5.5 | 94.3 | / | / | / | / | /
COc1ccc(NC(=O)CN(C)C(=O)c2cccc(-n3cccc3)c2)cc1 | 1.4 | -3.4 | 101.3 | 48.0* | 8.9 | -1.4 | 4.5 | 27.1
CC(C)OCCCn1c(=N)c(C(N)=S)cc2c(=O)n3ccccc3nc21 | 11.2 | 2.7 | 99.3 | 81.8* | 82.6* | -17.5 | 69.8* | 86.0*
CN(C(=O)c1ccc(NC(=O)C2CCCN(C(=O)OC(C)(C)C)C2)cc1)C1CCCC1 (stereo unspecified) | -0.7 | -2.7 | 93.1 | / | / | / | / | /
COc1ccc(NC(=O)C(NC(C)=O)C(=O)Nc2ccc(F)cc2)cc1 (stereo unspecified) | -15.0 | 4.9 | 93.8 | -2.3 | 4.1 | -0.3 | / | /
CCN(CC)C(=O)CSc1nc2ccccc2c(=O)n1-c1cccc(OC)c1 | -6.5 | 0.2 | 103.7 | 0.3 | 0.3 | -1.1 | / | /
O=C(NCc1ccco1)c1cccc2c1C(=O)c1ccc(/C=C/c3ccccc3)cc1S2(=O)=O | -15.0 | 0.2 | 96.2 | / | / | / | / | /
Nn1cnnc1SCC(=O)N1CCc2ccccc2C1 | 5.0 | 1.3 | 86.3 | 6.1 | 0.4 | / | / | /
COc1cccc2c(=O)c3cccc(N)c3[nH]c12 | 12.8 | 1.2 | 102.7 | 86.9* | 62.6* | -4.5 | 44.0* | 42.1*
O=C(Nc1cccc(S(=O)(=O)N2CCCCC2)c1)c1cc(=O)[nH]c2ccccc12 | 1.7 | 0.3 | 113.8 | / | / | / | / | /
CCOC(=O)NC(=O)/C(C#N)=C\Nc1ccc(Cl)cc1Cl | 2.5 | -5.2 | 97.2 | -0.1 | 2.1 | -1.1 | / | /
CCOc1ccccc1NC(=O)C1(S(=O)(=O)c2ccc(Cl)cc2)CC1 | 1.5 | 5.9 | 94.7 | 2.0 | -1.2 | 2.0 | / | /
COc1ccc(OC)c(CCNC(=O)CCCC(=O)n2ncc3cc(C)ccc32)c1 | -2.9 | 3.6 | 98.0 | 0.3 | 3.1 | -1.3 | / | /
O=C(CNc1cccc2ccccc12)N/N=C/c1ccc(C(=O)O)cc1 | 5.8 | -9.1 | 91.5 | 68.3* | 6.7 | -3.9 | 13.0 | 52.1*
CNC[C@@H]1Oc2ccc(NS(=O)(=O)c3ccc(Cl)cc3)cc2C(=O)N([C@H](C)CO)C[C@@H]1C | 6.7 | -1.8 | 93.0 | / | / | / | / | /
SMILES | GLD-1 TGE inh | LANA-H2B inh | CR mimetic SO | MCL1 BIM primary | Bcl-xL primary | MEX-5 binding | BCLXL inh confirm | MCL1 BIM confirm
O=C(O)c1cc(O)c2c(c1)C(=O)c1cccc(O)c1C2=O | 89.4* | -1.3 | 177.3 | 146.6* | 114.3* | -27.7* | 117.6* | 144.3*
O=C(Nc1ccc(OCc2ccccc2)cc1)Nc1cccnc1 | 7.4 | -9.1 | 122.9 | -1.9 | -0.2 | 1.8 | / | /
COCc1cc(C)nc(OCC(=O)N/N=C/c2ccc(-c3cc([N+](=O)[O-])ccc3C)o2)c1C#N | -4.3 | -2.3 | 107.5 | 0.0 | 1.8 | -0.5 | / | /
Cc1cccc(C)c1NC(=O)CN(C)C(=O)C1=COCCO1 | 1.3 | 3.9 | 111.1 | -0.3 | -2.4 | / | / | /
COc1cc(N)c(Cc2nccc3cc(OC)c(OC)cc23)cc1OC | 16.8 | 1.4 | 97.0 | 121.0* | 114.9* | -1.0 | 17.6 | 19.2
N#CC1(C#N)C(c2ccccc2)OC23CCCCCC2C1(C#N)C(=N)O3 (stereo unspecified) | 21.0 | -1.6 | 99.9 | 48.4* | 36.3* | -9.1 | 77.6* | 101.4*
CC(=O)N1N=C(c2ccc(Cl)cc2)CC1c1ccco1 (stereo unspecified) | -0.3 | -0.2 | 99.3 | 40.4* | 4.5 | 1.5 | 4.5 | 6.2
Cc1ccc(NC(=O)c2cc(C)nn2-c2ccccc2)cc1 | 160.8* | -1.3 | 94.3 | + | + | 0.0 | 12.5 | -0.7
Cc1nnc(NC(=O)CSc2nnc(-c3ccco3)n2C(C)C)s1 | 3.0 | -0.5 | 96.0 | 4.1 | -3.1 | 0.8 | / | /
CN1CCCc2cc3c(C(F)(F)F)cc(=O)oc3nc21 | 125.1* | 14.7 | 95.2 | 167.8* | 155.3* | ? | 141.2* | 173.8*
c1coc(-c2nc3ccccc3nc2-c2ccco2)c1 | 9.7 | -5.4 | 112.4 | 60.5* | 33.6* | ? | 33.6* | 42.3*
C=CCNC(=S)NNC(=O)c1ccc(OCC)cc1 | 0.4 | -0.5 | 112.8 | 6.1 | 6.7 | 1.7 | / | /
COc1cccc(C(C(=O)NC(C)(C)C)N(Cc2ccc(F)cc2)C(=O)CCC(=O)Nc2cc(C)on2)c1OC (stereo unspecified) | 10.1 | -3.2 | 91.5 | 7.8 | 10.9 | 0.1 | / | /
O=C(CN1C(=O)C(=O)N(C2CCCC2)C1=O)Nc1ccccc1OC(F)F | 0.2 | 0.3 | 109.1 | / | / | / | / | /
